The source made the active and inactive calls. Rule for the calls: active = hit-call score of the fitted dose curve at least 0.9, where 1 is the maximum; inactive = score below 0.9.
What was measured:
[1] = target: CCAAT/enhancer-binding protein beta (Homo sapiens) (UniProt P17676); test: ATG_C_EBP_CIS: Attagene CIS-FACTORIAL HepG2 Assay for human CCAAT/Enhancer Binding Protein (C/EBP) beta (AID 2282927); details: HepG2 Attagene cis-factorial transcription factor reporter; actives raise or lower the signal
CCAAT/enhancer-binding protein beta (Homo sapiens), sequence (P17676 whole entry, looked up): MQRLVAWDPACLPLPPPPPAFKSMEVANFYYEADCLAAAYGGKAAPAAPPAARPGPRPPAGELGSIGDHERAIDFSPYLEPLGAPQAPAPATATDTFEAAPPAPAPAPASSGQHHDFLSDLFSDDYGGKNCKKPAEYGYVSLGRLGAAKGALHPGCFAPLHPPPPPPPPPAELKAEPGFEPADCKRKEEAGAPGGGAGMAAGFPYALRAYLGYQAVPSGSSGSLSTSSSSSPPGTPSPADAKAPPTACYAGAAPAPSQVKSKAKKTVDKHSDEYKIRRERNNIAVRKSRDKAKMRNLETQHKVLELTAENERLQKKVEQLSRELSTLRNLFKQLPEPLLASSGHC
Summary of the method: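 Following a 24 h incubation with test chemical, transfected HepG2 cells yielded RNA whose reporter transcripts were quantified by RT-PCR and fluorescent capillary electrophoresis, with DMSO serving as baseline for bidirectional fitting.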

[2] = ATG_CMV_CIS: Attagene CIS-FACTORIAL HepG2 Assay for human CMV (Internal Marker) (AID 2282928); details: HepG2 CMV promoter reporter, transcription factor profiling; actives raise or lower the signal;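 note: endpoint acts as a background internal control marker rather than a target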
Summary of the method: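 HepG2 cells transiently transfected with multiple cis-regulated reporter units; 24 h compound exposure. Reporter mRNA quantified by RT-PCR, 6-FAM primer-extension labeling, HpaI digestion and capillary electrophoresis; bidirectional fitting against DMSO baseline.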

[3] = ATG_DR4_LXR_CIS: Attagene CIS-FACTORIAL HepG2 Assay for human Liver X Receptor (LXR), DR4 submotif (AID 2282929); details: HepG2 Attagene DR4 cis-reporter, mRNA transcription; actives raise or lower the signal
Summary of the method: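 Cells were transfected with multiple reporter transcription units, exposed to chemicals for 24 hours, then lysed for RNA. Reporter mRNA induction was measured by RT-PCR with capillary electrophoresis detection and fitted in both directions relative to DMSO.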

[4] = target: Aryl hydrocarbon receptor (Homo sapiens) (UniProt P35869); test: ATG_Ahr_CIS: Attagene CIS-FACTORIAL HepG2 Assay for human Aryl Hydrocarbon Receptor (Ahr) (AID 2282930); details: HepG2 AhR cis-factorial reporter transcription; actives raise or lower the signal
Aryl hydrocarbon receptor (Homo sapiens), sequence (P35869 whole entry, looked up): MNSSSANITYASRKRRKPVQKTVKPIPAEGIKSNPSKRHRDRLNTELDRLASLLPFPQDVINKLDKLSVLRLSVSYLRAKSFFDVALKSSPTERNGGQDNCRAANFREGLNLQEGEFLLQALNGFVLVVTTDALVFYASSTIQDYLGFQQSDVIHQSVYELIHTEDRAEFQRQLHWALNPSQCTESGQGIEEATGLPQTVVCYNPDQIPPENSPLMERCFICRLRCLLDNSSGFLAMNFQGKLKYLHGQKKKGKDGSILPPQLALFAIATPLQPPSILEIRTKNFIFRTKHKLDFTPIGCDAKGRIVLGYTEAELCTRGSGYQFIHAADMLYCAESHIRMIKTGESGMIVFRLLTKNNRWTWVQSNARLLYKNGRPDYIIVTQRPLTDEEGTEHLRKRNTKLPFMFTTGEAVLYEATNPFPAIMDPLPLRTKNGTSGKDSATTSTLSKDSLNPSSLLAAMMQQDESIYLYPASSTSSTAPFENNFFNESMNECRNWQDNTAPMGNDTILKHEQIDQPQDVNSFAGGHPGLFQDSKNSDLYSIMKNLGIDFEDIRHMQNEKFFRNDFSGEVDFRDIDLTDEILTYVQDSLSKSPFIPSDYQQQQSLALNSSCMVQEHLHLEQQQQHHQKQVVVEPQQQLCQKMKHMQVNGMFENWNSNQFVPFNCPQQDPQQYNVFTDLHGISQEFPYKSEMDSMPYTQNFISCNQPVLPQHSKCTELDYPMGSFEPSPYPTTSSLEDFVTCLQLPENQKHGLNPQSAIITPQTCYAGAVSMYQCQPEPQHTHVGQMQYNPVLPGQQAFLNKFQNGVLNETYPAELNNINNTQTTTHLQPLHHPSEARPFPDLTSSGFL
Summary of the method: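 Values derive from bidirectional fitting against DMSO negative control. Underlying signal: cis-element reporter mRNA in transiently transfected HepG2, harvested 24 h post-dose and measured by RT-PCR plus capillary electrophoresis.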

[5] = ATG_AP_1_CIS: Attagene CIS-FACTORIAL HepG2 Assay for human Activator Protein 1 (AP-1) (AID 2282931); details: HepG2 Attagene cis-factorial AP-1 reporter mRNA; actives raise or lower the signal
Summary of the method: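 Endogenous transcription-factor activity in human HepG2 liver cells is read through a cis-promoter reporter transcript, sampled 24 h after dosing. Detection uses RT-PCR with capillary electrophoresis; values come from bidirectional fitting relative to DMSO.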

[6] = ATG_BRE_CIS: Attagene CIS-FACTORIAL HepG2 Assay for human Bone Morphogenetic Protein (BMP) Response Element (BRE) (AID 2282933); details: HepG2 BMP response element reporter, Attagene transcription factor profiling; actives raise or lower the signal
Summary of the method: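 HepG2 cells transiently transfected with CIS reporter units (endogenous TF activity, BMP response element), dosed 24 h. Reporter mRNA quantified by RT-PCR, fluorescent labelling and capillary electrophoresis; bidirectional fit vs DMSO baseline.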

[7] = target: Retinoic acid receptor alpha (Homo sapiens) (UniProt P10276); test: ATG_DR5_RAR_CIS: Attagene CIS-FACTORIAL HepG2 Assay for human Retinoic Acid Receptor Alpha (RARE), DR5 submotif (AID 2282934); details: HepG2 Attagene cis-factorial RARE DR5 reporter, mRNA; actives raise or lower the signal
Retinoic acid receptor alpha (Homo sapiens), sequence (P10276 whole entry, looked up): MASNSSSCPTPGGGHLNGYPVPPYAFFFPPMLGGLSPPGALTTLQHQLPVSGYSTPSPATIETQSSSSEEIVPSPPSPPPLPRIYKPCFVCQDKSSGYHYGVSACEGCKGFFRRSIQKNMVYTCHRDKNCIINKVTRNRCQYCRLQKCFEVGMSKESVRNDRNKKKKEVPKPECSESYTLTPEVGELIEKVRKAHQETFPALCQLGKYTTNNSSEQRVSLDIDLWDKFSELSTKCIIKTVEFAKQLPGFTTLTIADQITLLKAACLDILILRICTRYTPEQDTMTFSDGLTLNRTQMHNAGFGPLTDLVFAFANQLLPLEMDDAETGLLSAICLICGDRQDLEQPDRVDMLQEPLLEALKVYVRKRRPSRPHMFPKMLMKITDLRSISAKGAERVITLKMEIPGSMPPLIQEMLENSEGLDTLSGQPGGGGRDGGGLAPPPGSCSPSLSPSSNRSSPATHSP
Summary of the method: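 Endpoint fitted in both directions relative to DMSO as negative control. It reflects DR5 cis-element reporter mRNA induction in transiently transfected HepG2 cells, measured 24 h after dosing through RT-PCR and fluorescent capillary electrophoresis.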

[8] = target: Transcription factor E2F1 (Homo sapiens) (UniProt Q01094); test: ATG_E2F_CIS: Attagene CIS-FACTORIAL HepG2 Assay for human E2F Transcription Factor 1 (AID 2282935); details: HepG2 Attagene cis-reporter, E2F reporter RNA transcripts; actives raise or lower the signal
Transcription factor E2F1 (Homo sapiens), sequence (Q01094 whole entry, looked up): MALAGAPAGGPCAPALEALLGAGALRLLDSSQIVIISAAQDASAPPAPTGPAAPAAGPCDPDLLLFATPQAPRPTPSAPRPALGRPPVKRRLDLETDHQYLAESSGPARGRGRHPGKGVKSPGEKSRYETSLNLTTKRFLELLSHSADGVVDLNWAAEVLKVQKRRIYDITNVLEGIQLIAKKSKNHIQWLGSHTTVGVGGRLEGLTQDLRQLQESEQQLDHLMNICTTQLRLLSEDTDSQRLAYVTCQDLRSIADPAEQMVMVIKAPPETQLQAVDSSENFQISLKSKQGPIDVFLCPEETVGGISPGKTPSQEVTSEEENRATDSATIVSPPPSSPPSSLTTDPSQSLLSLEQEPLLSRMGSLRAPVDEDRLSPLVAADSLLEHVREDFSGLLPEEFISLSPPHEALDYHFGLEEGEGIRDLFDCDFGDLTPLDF
Summary of the method: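 HepG2 cells transiently transfected with multiplexed cis-element reporter units, dosed for 24 h. Reporter mRNA measured by RT-PCR, 6-FAM primer-extension labeling, HpaI digestion and capillary electrophoresis; bidirectional fit versus DMSO baseline.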

[9] = ATG_E_Box_CIS: Attagene CIS-FACTORIAL HepG2 Assay for human Enhancer Box (E-box) (AID 2282936); details: HepG2 E-box cis-reporter transcription, actives raise or lower the signal
Summary of the method: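 HepG2 cells transiently transfected with multiplexed cis-element reporter units sensing endogenous transcription factor activity; 24 h compound exposure. Reporter mRNA measured by RT-PCR, 6-FAM primer extension, HpaI digestion and capillary electrophoresis; bidirectional fit versus DMSO.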

[10] = ATG_EGR_CIS: Attagene CIS-FACTORIAL HepG2 Assay for human Early Growth Response 1 (EGR1) (AID 2282938); details: HepG2 Attagene CIS-FACTORIAL EGR reporter mRNA; actives raise or lower the signal
Summary of the method: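 Endogenous TF activity in HepG2 liver cells was gauged through cis-promoter reporter constructs transiently transfected. After 24 h dosing, reporter mRNA was quantified by RT-PCR and capillary electrophoresis, and curves fitted in both directions versus DMSO.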

[11] = ATG_M_19_CIS: Attagene CIS-FACTORIAL HepG2 Assay for M19 Transcription Factor (Internal Marker) (AID 2282939); details: HepG2 Attagene CIS-FACTORIAL M19 internal marker reporter; actives raise or lower the signal
Summary of the method: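 HepG2 cells transiently transfected with cis-regulated multiplexed reporter units, dosed 24 h. Reporter mRNA quantified by RT-PCR and capillary electrophoresis; internal background marker fitted bidirectionally versus DMSO.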

[12] = ATG_ERE_CIS: Attagene CIS-FACTORIAL HepG2 Assay for Estrogen Response Element (ERE) (AID 2282940); details: HepG2 ERE cis-reporter, Attagene RNA transcript; actives raise or lower the signal
Summary of the method: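 HepG2 cells transiently transfected with multiplexed cis-element reporter units, measuring endogenous transcription factor activity; ERE reporter mRNA quantified after 24 h exposure by RT-PCR, fluorescent labelling, HpaI digestion and capillary electrophoresis. Bidirectional change versus DMSO.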

[13] = ATG_Ets_CIS: Attagene CIS-FACTORIAL HepG2 Assay for human Erythroblast Transformation Specific (ETS) (AID 2282941); details: HepG2 ETS cis-reporter transcription, actives raise or lower the signal
Summary of the method: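 HepG2 cells transiently transfected with cis-promoter reporter transcription units were dosed for 24 h; reporter mRNA was measured by RT-PCR, 6-FAM primer extension, HpaI digestion and capillary electrophoresis, with bidirectional fitting against DMSO baseline.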

[14] = target: Hepatocyte nuclear factor 3-beta (Homo sapiens) (UniProt Q9Y261); test: ATG_FoxA2_CIS: Attagene CIS-FACTORIAL HepG2 Assay for human Forkhead box A2 (FOXA2) (AID 2282942); details: HepG2 cis-reporter transcription factor activity, 24 h; actives raise or lower the signal
Hepatocyte nuclear factor 3-beta (Homo sapiens), sequence (Q9Y261 whole entry, looked up): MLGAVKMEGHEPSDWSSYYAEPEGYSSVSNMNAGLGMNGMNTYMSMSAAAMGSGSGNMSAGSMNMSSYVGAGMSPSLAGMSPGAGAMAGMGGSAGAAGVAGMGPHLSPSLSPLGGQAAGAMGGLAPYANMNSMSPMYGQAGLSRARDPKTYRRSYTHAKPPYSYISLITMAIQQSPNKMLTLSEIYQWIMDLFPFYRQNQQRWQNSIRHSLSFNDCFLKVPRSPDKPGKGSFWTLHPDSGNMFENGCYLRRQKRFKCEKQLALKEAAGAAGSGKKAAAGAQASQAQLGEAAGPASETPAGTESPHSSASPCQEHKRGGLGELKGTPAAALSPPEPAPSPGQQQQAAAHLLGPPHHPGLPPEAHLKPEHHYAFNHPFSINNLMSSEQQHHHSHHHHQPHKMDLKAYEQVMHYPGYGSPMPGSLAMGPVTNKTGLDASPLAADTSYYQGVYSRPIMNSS
Summary of the method: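 Endogenous transcription factor activity was read in HepG2 cells carrying transiently transfected cis-promoter reporter units. After 24 h dosing, reporter mRNA was quantified by RT-PCR and capillary electrophoresis, and values fitted bidirectionally versus DMSO.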

[15] = ATG_FoxO_CIS: Attagene CIS-FACTORIAL HepG2 Assay for human Forkhead box O (FoxO) (AID 2282943); details: HepG2 Attagene cis-reporter, FoxO element, mRNA; actives raise or lower the signal
Summary of the method: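 Values reflect reporter mRNA induction or loss in HepG2 cells 24 h post-dosing, fitted bidirectionally with DMSO as negative control and baseline. Detection used RT-PCR and fluorescence capillary electrophoresis.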

[16] = ATG_GATA_CIS: Attagene CIS-FACTORIAL HepG2 Assay for human GATA Binding Protein (AID 2282944); details: HepG2 GATA cis-element reporter, Attagene multiplex mRNA; actives raise or lower the signal
Summary of the method: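 HepG2 cells transiently transfected with multiplexed cis-element reporter units measure endogenous GATA activity; after 24 h compound exposure, reporter mRNA quantified by RT-PCR and capillary electrophoresis. Changes fitted in both directions vs DMSO.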

[17] = ATG_GLI_CIS: Attagene CIS-FACTORIAL HepG2 Assay for human Zinc Finger Protein GLI1 (AID 2282945); details: HepG2, Attagene cis-factorial reporter mRNA, GLI element; actives raise or lower the signal
Summary of the method: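 HepG2 cells transiently transfected with cis-promoter multiplexed reporter units report endogenous transcription factor activity. After 24 h chemical exposure, reporter mRNA was quantified by RT-PCR, 6-FAM labelling, HpaI digestion and capillary electrophoresis, with bidirectional fitting against DMSO.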

[18] = ATG_AP_2_CIS: Attagene CIS-FACTORIAL HepG2 Assay for human Activator Protein 2 (AP-2) (AID 2282932); details: HepG2 AP-2 cis-reporter, Attagene transcription factor profiling; actives raise or lower the signal
Summary of the method: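 HepG2 cells were transiently transfected with multiple cis-promoter reporter transcription units and dosed for 24 h. Reporter mRNA was measured by RT-PCR with capillary electrophoresis fluorescence; bidirectional fits relative to DMSO baseline.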

[19] = ATG_M_61_CIS: Attagene CIS-FACTORIAL HepG2 Assay for M61 Transcription Factor (Internal Marker) (AID 2282937); details: HepG2 Attagene CIS-FACTORIAL M61 internal marker reporter; actives raise or lower the signal
Summary of the method: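 Cells were transfected with reporter units under cis-regulatory promoters, treated with chemicals for 24 h, then lysed for RNA. Reporter transcripts were quantified by RT-PCR and capillary electrophoresis, and activity was fitted bidirectionally against DMSO.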

Measured: AC50

CCCCCCCCCl
inactive: [1] | [2] | [3] | [4] | [5] | [6] | [7] | [8] | [9] | [10] | [11] | [12] | [13] | [14] | [15] | [16] | [17]

CCOC(=O)Nc1cccc(OC(=O)Nc2ccccc2)c1
inactive: [1] | [2] | [3] | [4] | [5] | [18] | [6] | [7] | [8] | [9] | [19] | [10] | [11] | [12] | [13] | [14] | [15] | [16]

CC(=O)c1cc(C(C)(C)C)cc2c1CCC2(C)C
active: [1] 159 µM | [2] 62.5 µM | [3] 26.1 µM | [5] 70.4 µM | [8] 171 µM | [10] 37.9 µM | [14] 147 µM | [17] 143 µM
inactive: [4] | [6] | [9] | [11] | [12] | [13] | [15] | [16]

CCCCCCCCC(=O)NCc1ccc(O)c(OC)c1
inactive: [1] | [2] | [5] | [18] | [7] | [8] | [9] | [10] | [11] | [12] | [13] | [14] | [15] | [16] | [17]
active: [3] 54.5 µM | [6] 171 µM

CCN(CC)C(=O)Cl
inactive: [1] | [2] | [3] | [4] | [5] | [18] | [6] | [8] | [9] | [19] | [10] | [11] | [13] | [14] | [15] | [16] | [17]

O=C(O)C(F)(F)C(F)(F)C(F)(F)C(F)(F)C(F)(F)C(F)(F)F
inactive: [1] | [2] | [3] | [4] | [5] | [18] | [6] | [7] | [8] | [9] | [19] | [10] | [11] | [13] | [14] | [15] | [16] | [17]

CCC(=O)c1ccccc1
inactive: [1] | [2] | [3] | [4] | [5] | [6] | [8] | [9] | [19] | [10] | [11] | [13] | [14] | [15] | [16] | [17]

CC(Br)C(=O)O (stereo not given)
inactive: [1] | [2] | [3] | [4] | [5] | [18] | [6] | [7] | [8] | [9] | [10] | [11] | [12] | [13] | [14] | [15] | [16] | [17]

C=CC#N
active: [12] 71.5 µM
inactive: [1] | [2] | [3] | [4] | [5] | [18] | [6] | [7] | [8] | [9] | [10] | [11] | [13] | [14] | [15] | [16] | [17]
